Reference: the supplement of paper PMC13380429

Test system: Vero E6 infected with SARS-CoV-2
Test: inhibition of SARS-CoV-2 cytopathic effect; higher = more antiviral protection, active = above 15
Conditions: 48 h

Measured: inhibition of SARS-CoV-2 cytopathic effect

C#C[C@]1(O)CC[C@H]2[C@@H]3CCc4cc(O)ccc4[C@H]3CC[C@@]21C
inactive: 1 nM 0.97% | 8.33 nM 0.51% | 100 nM 6.67% | 833.33 nM 3.6% | 10000 nM 7.74%

O=C(NCCN1CCC2(CC1)C(=O)NCN2c1cccc(F)c1)c1ccc2ccccc2c1
active: 10000 nM 83.1%
inactive: 1 nM 0.75% | 8.33 nM 3.53% | 100 nM 1.66% | 833.33 nM 1.45%

Fc1ccc(Cl)cc1-c1nc(Nc2ccncc2)c2nccnc2n1
inactive: 1 nM -0.85% | 8.33 nM 0.45% | 100 nM -1.96% | 833.33 nM -3.87% | 10000 nM -7.46%

CC1(C)C(=O)N(CCN2CCC(C(=O)c3ccc(F)cc3)CC2)c2ccccc21
inactive: 1 nM -2.5% | 8.33 nM 0.34% | 100 nM -1.18% | 833.33 nM -0.38% | 10000 nM 0.46%

CN(C)c1cccc(-c2c3c(=O)n(-c4ccccc4Cl)[nH]c3cc(=O)n2C)c1
inactive: 1 nM -1.01% | 8.33 nM 2.2% | 100 nM 0.39% | 833.33 nM -1.67% | 10000 nM 9.86%

CCC(Cc1c(I)cc(I)c(N)c1I)C(=O)O (stereo not given) [iopanic-acid]
inactive: 1 nM 2.78% | 8.33 nM 2.89% | 100 nM 1.6% | 833.33 nM 0.47% | 10000 nM 2.12%

NC(=O)OCCCc1ccccc1 [phenprobamate]
inactive: 1 nM 0.89% | 8.33 nM 0.93% | 100 nM -0.42% | 833.33 nM -2.45% | 10000 nM -2.7%

COc1ccc2c(c1)C=C1Cn3c-2c(C2CCCCC2)c2ccc(cc23)C(=O)NS(=O)(=O)N(C)CCOCCN(C)C1=O
inactive: 1 nM 3.67% | 8.33 nM 0.37% | 100 nM 0.59% | 833.33 nM 2.72% | 10000 nM 8.22%

O=C1COc2nccc(-c3ccccc3F)c2CN1Cc1cc(C(F)(F)F)cc(C(F)(F)F)c1
inactive: 1 nM -0.76% | 8.33 nM -1.69% | 100 nM -0.49% | 833.33 nM -2.79% | 10000 nM -1.55%

C/C(=N\NC(=O)[C@@H]1C(=O)NC[C@H]1c1ccccc1)c1cccc(Br)c1
inactive: 1 nM -1.05% | 8.33 nM 1.12% | 100 nM 1.69% | 833.33 nM -2.01% | 10000 nM -2.3%

CCCCCCCCCCOc1cc2c(O)c(C(=O)OCC)cnc2cc1OCC [decoquinate]
inactive: 1 nM -0.9% | 8.33 nM -0.75% | 100 nM -1.59% | 833.33 nM -0.59% | 10000 nM 2.03%

CNC(=O)[C@@H](NC(=O)[C@H](CC(C)C)[C@H](O)C(=O)NO)C(C)(C)C [marimastat]
inactive: 1 nM -4.07% | 8.33 nM 2.33% | 100 nM -5.18% | 833.33 nM -6.93% | 10000 nM -13.7%

O=c1cc(-c2ccccc2)oc2cc(O)cc(O)c12 [chrysin]
inactive: 1 nM -1.5% | 8.33 nM 0.24% | 100 nM -1.23% | 833.33 nM -7.18% | 10000 nM -3.61%

CN1CCN(c2cc3c(cc2F)c(=O)c(C(=O)O)cn3-c2ccc(F)cc2)CC1 [difloxacin]
inactive: 1 nM -1.68% | 8.33 nM 2.12% | 100 nM 0.47% | 833.33 nM 0.94% | 10000 nM 1.41%

COc1c2occc2c(OC)c2c(=O)cc(C)oc12 [khellin]
inactive: 1 nM 3.97% | 8.33 nM -0.75% | 100 nM -0.95% | 833.33 nM -3.54% | 10000 nM -0.89%

Cc1cc(C)c2nc(-c3ccccn3)cc(C(=O)Nc3ccc(S(=O)(=O)Nc4onc(C)c4C)cc3)c2c1
inactive: 1 nM -1.1% | 8.33 nM 1.15% | 100 nM -0.62% | 833.33 nM -9.3% | 10000 nM -3.05%

C[C@@H]1CCC[C@H](C)N1NC(=O)c1ccc(Cl)c(S(N)(=O)=O)c1 [clopamide]
inactive: 1 nM -1.53% | 8.33 nM 2.77% | 100 nM 0.22% | 833.33 nM 5.88% | 10000 nM -2.61%

COc1ccc(C(=O)N2CCCC2=O)cc1 [aniracetam]
inactive: 1 nM 0.63% | 8.33 nM 0.43% | 100 nM 0.75% | 833.33 nM 0.1% | 10000 nM 0.6%

CC(C)(C)C[C@@H]1N[C@@H](C(=O)N[C@H]2CC[C@H](O)CC2)[C@H](c2cccc(Cl)c2F)[C@]12C(=O)Nc1cc(Cl)ccc12
inactive: 1 nM -4.12% | 8.33 nM -2.43% | 100 nM -7.89% | 833.33 nM 2.65% | 10000 nM 2.37%

C[C@@H]1C[C@H]2[C@@H]3C[C@H](F)C4=CC(=O)C=C[C@]4(C)[C@@]3(F)[C@@H](O)C[C@]2(C)[C@@]1(O)C(=O)CO [flumethasone]
inactive: 1 nM 0.24% | 8.33 nM -0.72% | 100 nM 1.45% | 833.33 nM 0.62% | 10000 nM 0.56%

O=C(OCCN1CCOCC1)c1cccnc1Nc1cccc(C(F)(F)F)c1 [morniflumate]
inactive: 1 nM -1.61% | 8.33 nM -3.25% | 100 nM -3.87% | 833.33 nM -4.12% | 10000 nM -5.47%

CCOc1ccc(NC(C)=O)cc1 [phenacetin]
inactive: 1 nM 0.72% | 8.33 nM -3.1% | 100 nM 1.64% | 833.33 nM 0.87% | 10000 nM 0.81%

COc1cc(NC(C)CCCN)c2ncccc2c1 (stereo not given) [primaquine]
inactive: 1 nM 1.68% | 8.33 nM 2.25% | 100 nM 0.83% | 833.33 nM 1.27% | 10000 nM 3.23%

CC(C)(C)CCN1C[C@@H]2[C@@H](CNC(=O)c3cc(Cl)cc(Cl)c3)[C@@H]2C1
inactive: 1 nM 2.47% | 8.33 nM 2.05% | 100 nM 1.76% | 833.33 nM 2.2% | 10000 nM -10.4%

O=C(C(c1ccccc1)c1ccccc1)N1CCN(CC(O)COc2cccc3ncccc23)CC1 (stereo not given) [dofequidar]
inactive: 1 nM -0.98% | 8.33 nM 4.84% | 100 nM -1.1% | 833.33 nM -0.87% | 10000 nM 1.44%

COc1cc(N2CCC(N3CCN(C)CC3)CC2)ccc1Nc1ncnc(Nc2ccccc2S(=O)(=O)C(C)C)n1
inactive: 1 nM 1.25% | 8.33 nM -0.68% | 100 nM 1.16% | 833.33 nM 2.18% | 10000 nM -7.16%

COc1cccc(OC)c1-c1ccc(C[C@H](NC(=O)c2c(Cl)cccc2Cl)C(=O)O)cc1
inactive: 1 nM 0.68% | 8.33 nM 2% | 100 nM 0.48% | 833.33 nM 1.89% | 10000 nM 1.23%

CCOc1nc2cccc(C(=O)OC(C)OC(=O)OC3CCCCC3)c2n1Cc1ccc(-c2ccccc2-c2nn[nH]n2)cc1 (stereo not given) [candesartan-cilexetil]
inactive: 1 nM -0.98% | 8.33 nM -0.29% | 100 nM -1.43% | 833.33 nM -3.03% | 10000 nM -2.32%

O=C(Nc1ccccc1)N1CCN(c2nc(-c3ccccc3)ns2)CC1
inactive: 1 nM 1.74% | 8.33 nM 1.97% | 100 nM 2.17% | 833.33 nM 0.01% | 10000 nM -2.23%

c1ccc(-c2n[nH]cc2-c2ccnc3ccccc23)nc1
inactive: 1 nM 1.81% | 8.33 nM -0.93% | 100 nM -2.43% | 833.33 nM -2.05% | 10000 nM -1.69%

Oc1c(I)cc(I)c(O)c1I [riodoxol]
inactive: 1 nM 0% | 8.33 nM 0.37% | 100 nM -0.65% | 833.33 nM -2.42% | 10000 nM -0.9%

CC(C)(C)c1ccc(O)cc1 [4-tert-butylphenol]
inactive: 1 nM -0.71% | 8.33 nM 1.9% | 100 nM -1.66% | 833.33 nM 2.45% | 10000 nM 2.59%

O=S(=O)(c1ccccc1)c1cnc2c(N3CCNCC3)cccc2c1
inactive: 1 nM -2.8% | 8.33 nM -0.02% | 100 nM -3.01% | 833.33 nM 0.98% | 10000 nM 1.43%

COc1cc2cc(c1Cl)N(C)C(=O)C[C@H](OC(=O)C(C)C)[C@]1(C)O[C@@H]1[C@H](C)[C@@H]1C[C@@](O)(NC(=O)O1)[C@H](OC)/C=C/C=C(\C)C2 [ansamitocin-p-3]
inactive: 1 nM 2.87% | 8.33 nM -1.3% | 100 nM -3.14% | 833.33 nM -0.53% | 10000 nM 0.75%

CCN(CC)CCNC(=O)c1cc(Br)c(N)cc1OC [bromopride]
inactive: 1 nM -3.41% | 8.33 nM -1.83% | 100 nM -0.25% | 833.33 nM -3.5% | 10000 nM -1.74%

c1cnc2c([O][Ga]([O]c3cccc4cccnc34)[O]c3cccc4cccnc34)cccc2c1 [gallium-triquinolin-8-olate]
inactive: 1 nM -0.23% | 8.33 nM 1.56% | 100 nM -0.49% | 833.33 nM 4.98% | 10000 nM 3.63%

O=[N+]([O-])c1cncn1CCN1CCOCC1 [nimorazole]
inactive: 1 nM -1.41% | 8.33 nM -0.32% | 100 nM 0.99% | 833.33 nM 0.22% | 10000 nM -0.02%

COc1ncc(-c2ccc3nccc(-c4ccnnc4)c3c2)cc1NS(=O)(=O)c1ccc(F)cc1F
inactive: 1 nM -1.37% | 8.33 nM -0.94% | 100 nM -8.41% | 833.33 nM -8.47% | 10000 nM 3.03%

CC#C[C@@H](CC(=O)O)c1ccc(OCc2cccc(-c3ccc(C(F)(F)F)cc3)c2)cc1
inactive: 1 nM -0.29% | 8.33 nM 1.42% | 100 nM -0.33% | 833.33 nM 2.32% | 10000 nM 4.27%

CCNC(=O)Nc1ccc(-c2nc3c(c(N4CCOC[C@@H]4C)n2)CCN(C2COC2)C3)cc1
inactive: 1 nM 0.65% | 8.33 nM -0.06% | 100 nM -0.8% | 833.33 nM 0.29% | 10000 nM -0.84%
